Data reported in PubChem BioAssay AID2283334 (EPA ToxCast).
Records with an inconclusive call do not appear. Calls of active or inactive are those of the source. The calls were made as follows: active = hit-call score of the fitted dose curve at least 0.9, where 1 is the maximum; inactive = score below 0.9.

Target: Grik1 (gene 29559) (UniProt P22756)
Experiment: NVS_IC_rKAR: NovaScreen (NVS) Ion Channel Assay for Kainic Acid Receptors (KAR)
Procedure: NVS_IC_rKAR is a biochemical, single-readout assay that uses extracted gene-proteins from Rat forebrain membranes in a tissue-based cell-free assay. Measurements were taken 1 hour after chemical dosing in a 48-well plate.NVS_IC_rKAR is one of one assay component(s) measured or calculated from the NVS_IC_rKAR assay. It is designed to make measurements of radioligand binding, a form of binding reporter, as detected with scintillation counting signals by Filter-based radiodetection technology.Data from the assay component NVS_IC_rKAR was analyzed into 1 assay endpoint. This assay endpoint, NVS_IC_rKAR, was analyzed in the positive analysis fitting direction relative to DMSO as the negative control and baseline of activity. […] Furthermore, this assay endpoint can be referred to as a primary readout, because the performed assay has only produced 1 assay endpoint. […]
Binding assays used specific radioligands (tritiated, iodinated) with non-radioactive competitive displacement ligands in agonist or antagonist protocols (as indicated) and various reference compounds and inhibitors to titrate specific binding to receptors and transporters. Most enzyme assays (CYPs, kinases, phosphatases, proteases, HDACs) used recombinant protein and specific substrates (fluorescence mostly, some colorimetric and radioactive) and inhibitors, followed by a biochemical separation of substrate and product. […]

Chain of Grik1 (gene 29559) (P22756 whole entry, looked up): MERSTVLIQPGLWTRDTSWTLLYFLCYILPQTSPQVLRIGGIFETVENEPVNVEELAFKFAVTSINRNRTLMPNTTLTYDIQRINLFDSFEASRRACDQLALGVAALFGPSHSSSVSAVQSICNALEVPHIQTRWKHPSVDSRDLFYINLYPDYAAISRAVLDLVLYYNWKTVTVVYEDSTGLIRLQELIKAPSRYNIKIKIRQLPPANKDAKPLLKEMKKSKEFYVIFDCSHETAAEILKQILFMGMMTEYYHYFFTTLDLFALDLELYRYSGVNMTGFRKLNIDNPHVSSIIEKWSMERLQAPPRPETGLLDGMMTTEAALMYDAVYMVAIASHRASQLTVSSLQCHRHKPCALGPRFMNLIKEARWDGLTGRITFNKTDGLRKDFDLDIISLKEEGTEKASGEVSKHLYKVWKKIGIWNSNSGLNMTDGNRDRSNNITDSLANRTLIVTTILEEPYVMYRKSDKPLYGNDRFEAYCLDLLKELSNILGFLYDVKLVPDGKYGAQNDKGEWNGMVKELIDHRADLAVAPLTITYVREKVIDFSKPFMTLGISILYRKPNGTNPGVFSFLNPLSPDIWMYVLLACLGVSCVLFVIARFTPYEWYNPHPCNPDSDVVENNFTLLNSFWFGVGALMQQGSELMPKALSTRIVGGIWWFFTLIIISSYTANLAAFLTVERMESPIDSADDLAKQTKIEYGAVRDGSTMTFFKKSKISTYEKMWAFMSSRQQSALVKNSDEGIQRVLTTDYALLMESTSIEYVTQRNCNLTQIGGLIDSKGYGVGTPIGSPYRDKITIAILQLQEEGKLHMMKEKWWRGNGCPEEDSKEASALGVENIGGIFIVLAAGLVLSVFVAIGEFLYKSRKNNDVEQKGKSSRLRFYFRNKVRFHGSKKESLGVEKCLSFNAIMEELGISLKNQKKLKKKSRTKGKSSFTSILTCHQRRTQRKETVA

Row | SMILES | AC50
1 | CCCCCCCCCCCCCCCCCC(=O)O | 1.4 µM (active)
2 | CCCCCCC(C)OC(=O)COc1nc(F)c(Cl)c(N)c1Cl (configuration not stated) | 30.2 µM (active)
